Shown are actives, neighbours in structure and some others; about 2.8% of the full set was active somewhere.
Pol kappa inh-1 – blocks human DNA polymerase kappa activity; Q9UBT6; 400,000 tested, 0.53% active; AID 588579; purified Pol kappa, fluorescent DNA synthesis assay, 10 min; Potency, µM (doses to about 107 µM), for inactives: top-dose activity, negative = inhibition, actives largely listed as inhibitors; note: potency is the fitted concentration of half-maximal effect; % is set by controls: 0 for no effect and ±100 for the full control effect
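First, compounds were pin-transferred onto 10 nM Pol kappa. After 15 min at room temperature, substrate was added to 50 nM final. Fluorescence was then measured kinetically at 0 and 10 min.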
Pol eta inh-1 – blocks human DNA polymerase eta activity; recombinant Pol eta, fluorescent DNA replication assay; Potency, µM (series often up to 114 µM), without a hit: at the highest dose activity change, negative = inhibition, actives largely listed as inhibitors; 390,000 tested, 1.2% active; AID 588591; note: potency is the fitted concentration of half-maximal effect; % is set by controls: 0 for no effect and ±100 for the full control effect
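Fluorescent replication assay: 50 nM final substrate added after a 15 min room-temperature compound preincubation with 10 nM enzyme. Signal taken at 0 min and again at 10 min.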
Pol iota inh – blocks human DNA polymerase iota activity | Q9UNA4 | Potency, µM (titrated, usually from 115 µM), for inactives: at the highest dose activity, negative = inhibition, actives largely listed as inhibitors | 390,000 tested, 1% active | Pol iota fluorescent replication assay, 10 min; note: potency is the fitted concentration of half-maximal effect
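Fluorescent replication assay read twice, at 0 min and 10 min after adding 50 nM (final) substrate. Enzyme (10 nM) and compounds were first incubated 15 min at room temperature; enzyme-free buffer wells were negative controls.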
POLB inh – blocks human DNA polymerase beta activity | Pol beta primer extension/strand displacement, fluorescence kinetic | P06746 | Potency, µM (highest dose often 114 µM), inactives show top-dose activity change, negative = inhibition, hits mostly inhibitors | 340,000 tested, 1.3% active | AID 485314; note: potency is the fitted concentration of half-maximal effect; % is set by controls: 0 for no effect and ±100 for the full control effect
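Enzyme-only controls used 10 nM Pol beta; buffer lacking enzyme served as negative control. Compound preincubated 15 min, then 50 nM substrate added; 0 and 10 min reads at room temperature.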
PI5P4K alpha inh – blocks human PI5P4K alpha kinase activity | PI5P4Kalpha enzyme, ADP-Glo luminescence, 60 min; active compounds read low | max response, % | 330,000 tested, 1.2% active | AID 652105; active = max response of -50% or lower; inconclusive = between -30% and -50%; inactive = -30% or higher; note: value at the top dose of about 77 µM; % is set by controls: 0 for no effect and ±100 for the full control effect
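qHTS, 1536-well: enzyme/substrate mix, compound by pin tool, 5 microM ATP final; RT 60 min; ADP-Glo reagents 1 (45 min) then 2 (30 min); luminescence.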
WRN helicase inh-1 – blocks human WRN helicase | WRN helicase unwinding, fluorescent forked duplex, kinetic | Q14191 | Potency, µM (series often up to 114 µM), for the others: at the top dose activity change, negative = inhibition, most hits filed as inhibitors | 360,000 tested, 0.46% active | AID 651768; note: potency is the fitted concentration of half-maximal effect; % is set by controls: 0 for no effect and ±100 for the full control effect; nearly all actives have a fitted effect of over 55% in size
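WRN at 20 nM final was preincubated with compound for 15 min at room temperature; reaction started with 100 nM forked duplex oligonucleotide carrying fluorophore and quencher plus 2 mM ATP (final). Unwinding followed kinetically by red fluorescence (ex 525/em 598 nm).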
PGK validate – blocks T. brucei phosphoglycerate kinase. shares compounds with Pol kappa inh-1. TbPGK coupled GAPDH assay, Kinase-Glo luminescence. Potency, µM (titrated, usually from 57.5 µM), for the others: at the highest dose activity change, negative = inhibition, hits mostly inhibitors. 500 tested, 79% active; note: potency is the fitted concentration of half-maximal effect; % is set by controls: 0 for no effect and ±100 for the full control effect; nearly all actives have a fitted effect of over 65% in size
POLI cherry-pick – Confirm cherry-picked inhibitors of human polymerase iota; shares compounds with Pol kappa inh-1; Pol iota primer extension, TAMRA/BHQ fluorescence; Potency, µM, hits mostly inhibitors; 1,500 tested, 77% active; AID 720496; note: potency is the fitted concentration of half-maximal effect
GALK inh confirm – galactokinase (human) inhibition, confirmation; shares compounds with Pol eta inh-1; purified GALK, Kinase-Glo ATP depletion luminescence; Potency, µM (top dose mostly 115 µM), for the others: top-dose activity, negative = inhibition, hits mostly inhibitors; 150 tested, 70% active; AID 2015
GALK redox cs – generates H2O2 by redox cycling, flagging GALK artifacts | shares compounds with Pol eta inh-1 | Phenol red-HRP H2O2 redox cycling, absorbance 600 nm | Potency, µM (highest dose often 115 µM), without a hit: top-dose activity change, negative = H2O2 signal, most hits filed as inhibitors | 150 tested, 40% active | AID 2035
HEK293 viability – counter-screen for GALK inhibitors: HEK293 cell cytotoxicity. AID 2547. 170 tested, 10% active. HEK-293 viability, ATP luminescence (CellTiter-Glo), 24/48 h. shares compounds with Pol eta inh-1. Potency, µM (highest dose often 46.1 µM), without a hit: top-dose activity change, negative = cytotoxicity, usual class: inhibitors; note: potency is the fitted concentration of half-maximal effect; % is set by controls: 0 for no effect and ±100 for the full control effect
Pol kappa inh-2 – confirmation of human DNA polymerase kappa inhibitors. Potency, µM, actives largely listed as inhibitors. 920 tested, 76% active. purified Pol-kappa, fluorescent strand-displacement substrate. shares compounds with Pol eta inh-1; note: potency is the fitted concentration of half-maximal effect
Pol eta inh-2 – Pol eta (human) inhibition, cherry-pick confirmation | shares compounds with Pol eta inh-1 | Pol eta primer extension, TAMRA/BHQ fluorescence, 10 min | Potency, µM, most hits filed as inhibitors | 2,600 tested, 64% active; note: potency is the fitted concentration of half-maximal effect
WRN helicase inh-2 – WRN helicase inhibition, cherry-pick retest; shares compounds with WRN helicase inh-1; WRN helicase DNA unwinding, fluorescence kinetic; Potency, µM (top dose mostly 57.1 µM), inactives show at the top dose activity, negative = inhibition, usual class: inhibitors; 610 tested, 63% active; AID 720497; note: potency is the fitted concentration of half-maximal effect; nearly all actives have a fitted effect of over 65% in size
TO displacement – counter-screen for WRN helicase inhibitors: DNA binding | shares compounds with WRN helicase inh-1 | Potency, µM (top dose mostly 57.1 µM), for inactives: top-dose activity change, negative = inhibition, actives largely listed as inhibitors | 610 tested, 10% active | thiazole orange DNA binding displacement, fluorescence;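 note: drop in dye fluorescence marks compound binding to DNA; potency is the fitted concentration of half-maximal effect; % is set by controls: 0 for no effect and ±100 for the full control effect; nearly all actives have a fitted effect of over 60% in size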
BLM counter – BLM helicase inhibition, WRN selectivity check; 610 tested, 60% active; shares compounds with WRN helicase inh-1; Recombinant BLM helicase DNA unwinding, red fluorescence; Potency, µM (series often up to 57.1 µM), for the others: top-dose activity change, negative = inhibition, usual class: inhibitors; note: potency is the fitted concentration of half-maximal effect; nearly all actives have a fitted effect of over 60% in size
Target sequence (P54132 whole entry, looked up): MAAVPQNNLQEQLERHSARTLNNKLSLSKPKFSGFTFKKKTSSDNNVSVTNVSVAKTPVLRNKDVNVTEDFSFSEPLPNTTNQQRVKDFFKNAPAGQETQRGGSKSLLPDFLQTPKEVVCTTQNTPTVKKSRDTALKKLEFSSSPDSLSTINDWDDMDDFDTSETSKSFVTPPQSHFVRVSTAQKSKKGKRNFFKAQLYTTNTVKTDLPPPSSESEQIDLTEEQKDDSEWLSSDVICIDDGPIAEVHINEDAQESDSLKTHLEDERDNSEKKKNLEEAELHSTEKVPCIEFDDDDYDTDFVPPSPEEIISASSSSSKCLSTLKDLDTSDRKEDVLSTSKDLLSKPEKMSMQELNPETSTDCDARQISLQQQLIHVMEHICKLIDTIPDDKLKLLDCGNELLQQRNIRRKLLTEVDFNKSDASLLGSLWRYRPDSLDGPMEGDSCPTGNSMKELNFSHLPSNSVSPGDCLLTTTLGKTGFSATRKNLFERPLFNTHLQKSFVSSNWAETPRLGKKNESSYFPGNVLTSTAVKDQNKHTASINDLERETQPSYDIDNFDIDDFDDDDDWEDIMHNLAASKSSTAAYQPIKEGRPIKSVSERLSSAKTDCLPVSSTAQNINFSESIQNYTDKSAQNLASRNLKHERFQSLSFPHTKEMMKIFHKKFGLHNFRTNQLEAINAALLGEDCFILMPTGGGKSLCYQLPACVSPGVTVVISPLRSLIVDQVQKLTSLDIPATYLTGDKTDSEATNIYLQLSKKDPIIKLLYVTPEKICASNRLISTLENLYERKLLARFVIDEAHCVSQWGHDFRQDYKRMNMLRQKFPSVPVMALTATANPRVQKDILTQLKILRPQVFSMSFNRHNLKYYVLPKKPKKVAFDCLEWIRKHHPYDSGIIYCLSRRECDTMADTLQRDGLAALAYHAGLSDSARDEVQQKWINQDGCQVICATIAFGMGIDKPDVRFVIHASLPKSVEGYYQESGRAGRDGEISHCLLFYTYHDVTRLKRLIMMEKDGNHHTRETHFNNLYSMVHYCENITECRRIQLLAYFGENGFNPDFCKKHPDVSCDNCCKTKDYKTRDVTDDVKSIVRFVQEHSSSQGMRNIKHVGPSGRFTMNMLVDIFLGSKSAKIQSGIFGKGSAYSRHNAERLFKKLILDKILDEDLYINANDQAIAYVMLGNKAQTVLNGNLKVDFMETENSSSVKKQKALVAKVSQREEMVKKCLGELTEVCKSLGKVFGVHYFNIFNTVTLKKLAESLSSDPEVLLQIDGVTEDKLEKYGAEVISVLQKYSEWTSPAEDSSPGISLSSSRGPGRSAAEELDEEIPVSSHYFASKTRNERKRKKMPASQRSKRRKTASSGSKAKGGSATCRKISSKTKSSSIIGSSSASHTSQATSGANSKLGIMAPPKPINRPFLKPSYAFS
The depositor's hits bear a star; i = inactive; u = inconclusive; x = no result shown; [ ] = remark or other dose. Unless noted, calls come from the whole dose curve; as a rule, active = well fitted curve in the direction sought with a large enough effect; inconclusive = small, poorly fitted or top-dose-only effect, or another doubt; inactive = no such curve, though single readings can be large; an effect the other way counts as inactive or inconclusive.

SMILES	Pol kappa inh-1	Pol eta inh-1	Pol iota inh	POLB inh	PI5P4K alpha inh	WRN helicase inh-1	POLI cherry-pick	Pol eta inh-2	WRN helicase inh-2	TO displacement	BLM counter	others
CCNC(=O)N1CCN(/[N+]([O-])=N/Oc2ccc([N+](=O)[O-])cc2[N+](=O)[O-])CC1	-8.3%	x	u	x	x	x	x	x	x	x	x
Clc1ccc(C(c2nnnn2C2CCCC2)N2CCN(Cc3ccncc3)CC2)cc1 (stereo not drawn)	-12.5%	-9.8%	-1.7%	18.0%	9.4	6.5%	x	x	x	x	x
CCc1cc(C(=O)N=Nc2c(O)[nH]c3ccc([N+](=O)[O-])cc23)c2ccccc2n1	u	50.1µM*	u	31.6µM*	-3.2	u	u	75.7*	19.2µM*	15.2µM*	17.1µM*
O=C1CC(=O)N(Cc2ccco2)C(=O)N1	8.91µM*	3.55µM*	3.16µM*	8.91µM*	x	25.1µM*	3.36*	5.36*	7.64µM*	29.7%	4.29µM*	PGK validate=0.919µM*
O=C(O)c1[nH]c2ccccc2c1C(c1cc(Cl)cc([N+](=O)[O-])c1O)c1c(C(=O)O)[nH]c2ccccc12	50.1µM*	20µM*	17.8µM*	35.5µM*	-26.8	44.7µM*	75.2*	26.9*	21.5µM*	-11.5%	u
CCCNC(=O)C1CCC(Cn2c(=O)c3sccc3n(CC(=O)Nc3ccccc3C)c2=O)CC1 (stereo not drawn)	-20.9%	-11.1%	30.1%	-2.2%	x	x	x	x	x	x	x
Cc1cccc(C)c1NC(=O)C(c1ccccc1OC(F)(F)F)N1CCN(C/C=C/c2ccccc2)CC1 (stereo not drawn)	x	x	x	x	-5.1	-1.9%	x	x	x	x	x
O=C(O)c1ccc(S(=O)(=O)/N=C2\C=C(Nc3ccccc3F)C(=O)c3ccccc32)cc1	u	8.91µM*	1.12µM*	44.7µM*	u	39.8µM*	21.2*	21.3*	u	-25.7%	u	GALK inh confirm=7.49µM*;GALK redox cs=4.21µM*;HEK293 viability=12.5µM*
CC1=NN(c2ccccc2)C(=O)C1/C=C1\NC(=S)NC1=O (stereo not drawn)	25.1µM*	3.16µM*	u	-4.7%	-73.6*	28.2µM*	47.4*	23.9*	8.57µM*	-23.1%	17.1µM*	Pol kappa inh-2=7.52*
COc1ccc(Br)cc1/C=c1\sc2nc(-c3ccco3)nn2c1=O	20µM*	3.16µM*	8.91µM*	4.47µM*	-58.7*	35.5µM*	59.7*	30.1*	17.1µM*	19.2µM*	7.64µM*	Pol kappa inh-2=11.9*
Oc1ccc(N=Nc2ccccc2)o1	-6.0%	-11.8%	11.7%	-18.9%	0.8	-7.9%	x	x	x	x	x
COc1ccc(-c2nn(C)c3sc(C(=O)Nc4cc(OC)c(OC)c(OC)c4)cc23)cc1OC	50.1µM*	39.8µM*	22.4µM*	44.7µM*	x	x	37.7*	60.1*	9.61µM*	u	10.8µM*
COc1cccc(C2CC(=O)Nc3c2c(=O)[nH]c2nc4ccccc4n32)c1 (stereo not drawn)	-11.7%	1.4%	-2.4%	-11.4%	x	x	x	x	x	x	x
O=C(NCc1ccc(F)cc1)c1ccc(CSCc2cccc(Cl)c2)o1	-13.2%[60.1 µM]	-15.0%	u	u	x	x	x	x	x	x	x
O=C(O)c1ccccc1-c1c2cc(I)c(=O)c(I)c-2oc2c(I)c(O)c(I)cc12	22.4µM*	15.8µM*	12.6µM*	x	-98.6*	4.74µM*	18.9*	67.5*	21.5µM*	i	19.2µM*	PGK validate=10.3µM*;Pol kappa inh-2=29.9*
COc1cc([N+](=O)[O-])cc(/C=N/NC(=O)c2ccc(C)nc2)c1O	-25.1%	u	u	-27.0%	-5.6	-2.5%[11.6 µM]	x	x	x	x	x
CCN(CC)S(=O)(=O)c1cccc(N=NC2=C(O)CCCC2=O)c1	-11.8%	-5.9%	36.8%	-10.2%	-13.4	0.9%	x	x	x	x	x
Cc1cccc(C(=O)Oc2ccc(/C=N/NC(=O)c3cc(O)cc(O)c3)cc2)c1	50.1µM*	7.94µM*	17.8µM*	7.08µM*	-76.7*	35.5µM*	67*	33.8*	21.5µM*	u	13.6µM*	Pol kappa inh-2=15*
Cc1cc(C)c(NC(=O)COC(=O)c2cccc3c2C(=O)c2ccccc2C3=O)c(C)c1	-5.1%	-20.6%	21.6%	12.6%	3.9	-9.5%	x	x	x	x	x
COc1ccc(S(=O)(=O)N(C)C)cc1NC(=O)COC(=O)c1nn(C)c(=O)c2ccccc12	6.7%	-11.2%	28.1%	12.5%	0.1	6.6%	x	x	x	x	x
O=C(O)c1cccc(O)c1O	-1.8%	-22.7%	5.5%	x	-1.1	-2.2%	x	x	x	x	x

Bioassay records from PubChem.
